PI5P4K alpha inh = inhibitors of human PI5P4K alpha; PI5P4Kalpha enzyme, ADP-Glo luminescence, 60 min; stronger effect = lower value; max response, %; hit rate 1.2% among 330,000; active = max response of -50% or lower; inconclusive = between -30% and -50%; inactive = -30% or higher; also: value at the top dose of about 77 µM; % is scaled to controls: 0 for no effect and ±100 for the full control effect
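Quantitative HTS of the MLSMR library against PI5P4Kalpha with substrate. ATP added last at 5 microM final; room temperature, 60 minutes. Remaining ATP depleted, ADP converted and read as luminescence.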
POLB inh = DNA polymerase beta (human) inhibition | P06746 | Pol beta primer extension/strand displacement, fluorescence kinetic | Potency, µM (doses to about 114 µM), for the others: at the top dose activity change, negative = inhibition, hits mostly inhibitors | hit rate 1.3% among 340,000 | AID 485314; also: potency is read from the fitted curve at half-maximal effect; % is scaled to controls: 0 for no effect and ±100 for the full control effect
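Values derive from four-parameter Hill fits of normalized kinetic data: reads at 0 and 10 min following addition of 50 nM substrate to 10 nM Pol beta preincubated 15 min with compound.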
Pol iota inh = DNA polymerase iota (human) inhibition; Q9UNA4; Pol iota fluorescent replication assay, 10 min; Potency, µM (series often up to 115 µM), inactives show top-dose activity, negative = inhibition, actives largely listed as inhibitors; hit rate 1% among 390,000; AID 588590; also: potency is read from the fitted curve at half-maximal effect
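Fluorescent replication assay read twice, at 0 min and 10 min after adding 50 nM (final) substrate. Enzyme (10 nM) and compounds were first incubated 15 min at room temperature; enzyme-free buffer wells were negative controls.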
PI4K2A block = PI4K2A (human) kinase inhibition. activity change, negative = inhibition, % at 76.9 µM. purified PI4K2A, ADP-Glo luminescence, 1 h; stronger effect = lower value. hit rate 0.13% among 420,000. Q9BTU6. AID 1346378; in the data active = activity change below about -50%; inconclusive = mostly about -30% to -49%;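 also: -100% = wells without enzyme as full effect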
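ADP-Glo luminescence measured ADP generated by PI4K2A enzyme (4 ug/mL before mixing) with 1.2 mM PI substrate (pre-mix) and 300 microM ATP (pre-mix). Tris pH7.5 buffer with MgCl2, Triton X-100; 1 h reaction at ambient temperature.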
Pol kappa inh-1 = inhibitors of human DNA polymerase kappa; purified Pol kappa, fluorescent DNA synthesis assay, 10 min; Potency, µM (top dose mostly 107 µM), for inactives: top-dose activity, negative = inhibition, most hits filed as inhibitors; hit rate 0.53% among 400,000; Q9UBT6; also: potency is read from the fitted curve at half-maximal effect; % is scaled to controls: 0 for no effect and ±100 for the full control effect
Target sequence (Q9UBT6 whole entry, looked up): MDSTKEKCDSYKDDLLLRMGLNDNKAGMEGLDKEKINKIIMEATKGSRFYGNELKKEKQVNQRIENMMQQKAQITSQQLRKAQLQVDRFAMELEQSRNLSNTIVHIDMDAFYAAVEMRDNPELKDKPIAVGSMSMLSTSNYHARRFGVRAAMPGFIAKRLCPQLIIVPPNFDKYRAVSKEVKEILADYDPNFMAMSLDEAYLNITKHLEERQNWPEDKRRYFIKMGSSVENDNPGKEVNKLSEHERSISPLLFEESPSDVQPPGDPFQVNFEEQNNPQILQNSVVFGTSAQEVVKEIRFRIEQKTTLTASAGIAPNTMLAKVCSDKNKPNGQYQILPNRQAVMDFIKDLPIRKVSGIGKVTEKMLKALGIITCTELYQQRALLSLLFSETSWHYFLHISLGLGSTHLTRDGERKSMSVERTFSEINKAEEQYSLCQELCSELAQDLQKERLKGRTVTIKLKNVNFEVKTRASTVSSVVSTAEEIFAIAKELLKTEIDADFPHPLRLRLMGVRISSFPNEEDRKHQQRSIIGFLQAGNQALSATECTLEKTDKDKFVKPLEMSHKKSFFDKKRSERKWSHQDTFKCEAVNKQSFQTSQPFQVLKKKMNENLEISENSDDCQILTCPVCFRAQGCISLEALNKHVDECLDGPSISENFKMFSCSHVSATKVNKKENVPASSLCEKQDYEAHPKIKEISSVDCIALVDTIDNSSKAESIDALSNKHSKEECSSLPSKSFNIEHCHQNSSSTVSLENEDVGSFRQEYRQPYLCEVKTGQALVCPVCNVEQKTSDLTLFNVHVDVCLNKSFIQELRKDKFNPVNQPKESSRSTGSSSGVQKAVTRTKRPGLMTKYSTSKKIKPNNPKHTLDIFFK
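Here, compound and 10 nM enzyme are combined for 15 min at room temperature; adding 50 nM substrate (final) starts DNA synthesis, tracked by fluorescence at 0 and 10 min against buffer-only wells.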
Pol eta inh-1 = blocks human DNA polymerase eta activity; recombinant Pol eta, fluorescent DNA replication assay; Potency, µM (doses to about 114 µM), inactives show top-dose activity change, negative = inhibition, most hits filed as inhibitors; hit rate 1.2% among 390,000; also: potency is read from the fitted curve at half-maximal effect; % is scaled to controls: 0 for no effect and ±100 for the full control effect
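Pol eta at 10 nM preincubated with compounds 15 min at room temperature; reaction started with fluorescent substrate (50 nM final) and read kinetically at 0 and 10 min.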
GALK confirm = confirmation of human galactokinase (GALK) inhibitors; shares compounds with Pol eta inh-1; purified GALK, Kinase-Glo ATP depletion luminescence; Potency, µM (highest dose often 115 µM), without a hit: at the highest dose activity, negative = inhibition, most hits filed as inhibitors; hit rate 70% among 150; AID 2015
GALK redox cs = redox cycling activity in phenol red-HRP assay; hit rate 40% among 150; Potency, µM (top dose mostly 115 µM), for the others: at the highest dose activity change, negative = H2O2 signal, most hits filed as inhibitors; shares compounds with Pol eta inh-1; Phenol red-HRP H2O2 redox cycling, absorbance 600 nm
HEK293 tox = HEK-293 cytotoxicity, GALK inhibitor secondary | shares compounds with Pol eta inh-1 | HEK-293 viability, ATP luminescence (CellTiter-Glo), 24/48 h | Potency, µM (top dose mostly 46.1 µM), for the others: at the top dose activity change, negative = cytotoxicity, hits mostly inhibitors | hit rate 10% among 170 | AID 2547; also: potency is read from the fitted curve at half-maximal effect; % is scaled to controls: 0 for no effect and ±100 for the full control effect
Pol kappa inh-2 = Pol kappa (human) inhibition, cherry-pick confirmation; shares compounds with Pol eta inh-1; purified Pol-kappa, fluorescent strand-displacement substrate; Potency, µM, actives largely listed as inhibitors; hit rate 76% among 920; AID 720501; also: potency is read from the fitted curve at half-maximal effect
Pol eta inh-2 = confirmation of human DNA polymerase eta inhibitors; Potency, µM, hits mostly inhibitors; hit rate 64% among 2,600; Pol eta primer extension, TAMRA/BHQ fluorescence, 10 min; AID 720502; shares compounds with Pol eta inh-1; also: potency is read from the fitted curve at half-maximal effect
The depositor's hits bear a star; ? = inconclusive; . = no result given; [ ] = remark or other dose. Most compounds without a hit are left out; they make up all but 2.8% or so of the library. Unless noted, calls follow the shape of the dose curve; as a rule, active = well fitted curve in the direction sought with a large enough effect; inconclusive = small, poorly fitted or top-dose-only effect, or another doubt; inactive = no such curve, though single readings can be large; an effect the other way counts as inactive or inconclusive.

SMILES | PI5P4K alpha inh | POLB inh | Pol iota inh | PI4K2A block | Pol kappa inh-1 | Pol eta inh-1 | Pol eta inh-2 | others
COC(=O)CCc1ccc(O)cc1 | 10 | 26% | 8% | -4 | 1% | 2% | .
C/C(=N\Nc1ccc(C(=O)O)cc1)c1ccc2c(c1)Nc1ccccc1S2 | ? | ? | 22µM* | 2 | ? | 25µM* | 76*
Cc1[nH]c2ccccc2c1/C=N/Nc1cccc(C(=O)O)c1 | -28 | ? | ? | 5 | ? | 56µM* | ?
CCOc1ccc(N2C(=O)CS(=O)(=O)C23C(=O)N(Cc2cccc(Cl)c2)c2ccccc23)cc1 (stereo not drawn) | . | 7% | 9% | 0 | -5% | -1% | .
c1ccc2c(c1)OCC(c1nnc3sc(-c4cnccn4)nn13)O2 (stereo not drawn) | . | 4% | ? | 1 | -22% | 89µM* | ?
COc1cc(/C=C2\SC(=S)N(Nc3ncc(C(F)(F)F)cc3Cl)C2=O)ccc1O | -22 | 14µM* | 14µM* | -6 | -34% | ? | . | Pol kappa inh-2=?
NC(=O)c1ccc(N=Cc2ccc([N+](=O)[O-])s2)cc1 | -28 | ? | 50µM* | -6 | -34% | 32µM* | ?
Cc1noc(NS(=O)(=O)c2ccc(NC(=O)CSc3nnc4c(n3)[nH]c3ccccc34)cc2)c1C | -6 | ? | ? | -10 | ? | 25µM* | 24*
O=C(O)c1cc(N/N=C/c2cccc3ccccc23)ccc1Cl | -14 | 80% | 70% | 5 | -24% | ? | .
COc1cc(OC)c(NC(=O)CN(C)S(=O)(=O)c2ccc3[nH]c(=O)oc3c2)cc1Cl | 2 | ? | -5% | 0 | ? | 22µM* | ? | Pol kappa inh-2=42*
COc1ccc(-c2c(C(F)(F)F)[nH]n3c(=O)cc(-c4ccccc4)nc23)cc1 | -5 | 12% | -12% | 2 | -4% | 89µM* | ?
CCS(=O)(=O)C1=NSC2=NC(=O)/C(=C\c3ccc(OS(=O)(=O)c4ccccc4)c(OC)c3)C(=N)N21 | -67* | ? | -13% | -6 | -7% | 40µM* | . | GALK confirm=47µM*;GALK redox cs=11%;HEK293 tox=-5%
COc1cc(-c2[nH]nc3c2C(c2ccoc2)C(C#N)=C(N)O3)cc(OC)c1OC (stereo not drawn) | ? | 18µM* | ? | -1 | ? | ? | ?
O=C(N/N=C/c1cc(Br)c(O)c(Br)c1O)c1ccc2c(c1)OCCO2 | -56* | 40µM* | ? | 5 | -39% | ? | ? | Pol kappa inh-2=34*
Cc1sc(N)nc1-c1cccc([N+](=O)[O-])c1 | . | . | -1% | . | -19% | . | .
Cc1noc(NS(=O)(=O)c2ccc(NC(=O)CCN3C(=O)c4ccccc4C3=O)cc2)c1C | -4 | 5% | 15% | -12 | -5% | -10% | .
CN(C)c1ccc(C=c2c3ccccc3n3c2c2c([n+]3C)CCCC2)cc1 | -4 | . | -27% | -16 | -28% | ? | .
CC(=O)Nc1ccc(NC(=O)c2sc(-c3ccccc3)nc2C)cc1 | 0 | -29% | 5% | -1 | 2% | -17% | .
COc1cc(/C=C2\C(=N)N3N=C(S(C)(=O)=O)SC3=NC2=O)ccc1OS(=O)(=O)c1ccccc1 | . | ? | . | . | . | . | . | GALK confirm=38µM*;GALK redox cs=1%;HEK293 tox=-10%
Cc1ccc(C)n1-c1nc(=S)[nH][nH]1 | . | -2% | ? | -10 | 28µM* | 45µM* | 76*
CCN(CC)c1ccc2c(c1)C(=O)N(C)C2=O | -3 | -8% | 9% | 1 | 1% | -17% | .
COc1ccc(CCN2C(=O)COc3ccccc3C2C(=O)NCc2ccccc2)cc1OC (stereo not drawn) | -1 | . | . | -4 | . | . | .
CCCc1nn2c(=O)cc(COC(=O)c3cccs3)nc2s1 | . | 9% | -10% | -13 | -18% | -2% | .
COc1ccc(/C=C/C(=O)O)cc1S(=O)(=O)NC1CCS(=O)(=O)C1 (stereo not drawn) | -3 | ? | ? | 3 | -24% | 28µM* | ? | Pol kappa inh-2=67*
c1coc(CNc2nc(NCc3ccco3)c3ccccc3n2)c1 | . | . | 18% | . | -7% | . | .
SMILES | PI5P4K alpha inh | POLB inh | Pol iota inh | PI4K2A block | Pol kappa inh-1 | Pol eta inh-1 | Pol eta inh-2 | others
CC(=O)NCCCc1ccc(C(=O)COC(=O)CNC(=O)c2ccc3ccccc3c2)cc1 | . | . | 19% | . | -16% | . | .
O=C1C(Cl)=C(N2CCC(C(=O)O)CC2)C(=O)c2ccccc21 | ? | ? | ? | -15 | -7% | 10µM* | . | GALK confirm=30µM*;GALK redox cs=38µM*;HEK293 tox=-7%
COC(=O)CCN(c1ccccc1)C(CNS(=O)(=O)c1ccccc1)c1ccccc1 (stereo not drawn) | . | 1% | 17% | -10 | -5% | . | .
C[C@H](O)CNC(=O)c1[nH]cnc1C(=O)N[C@@H](C)c1ccccc1 | -3 | . | . | -28 | . | -6% | .
CCOC(=O)c1cc(-c2ccc(/C=C3/C(=O)N(c4ccc(C(=O)O)cc4)N=C3C)o2)ccc1Cl | -25 | -13% | 1.4µM* | -24 | ? | 18µM* | . | GALK confirm=21µM*;GALK redox cs=12µM*;HEK293 tox=14%
O=C1CS/C(=N\N=C\c2ccco2)N1c1ccccc1 | ? | ? | ? | 0 | ? | ? | ? | Pol kappa inh-2=?
COc1ccc(CCNC(=O)C2CC(=O)N(c3ccc(C)cc3)C2)cc1OC (stereo not drawn) | -3 | -6% | 5% | 4 | 6% | -10% | .
COc1ccc(-c2c3c(=O)n(C)c(=O)n(C)c3c3n2-c2ccccc2NC3c2ccc(O)cc2O)cc1 (stereo not drawn) | . | 3% | 6% | -2 | 2% | -5% | .
COC(=O)C1=C[C@@H](C(=O)OC)C2C3=C(C(=O)[C@]2(CC(C)C)NC(=O)c2ccccc2)[C@H](C)n2c(=O)n(C)c(=O)n2[C@@H]3C1 (stereo partly drawn) | . | . | 0% | . | 10% | . | .
OCC1CCCC(n2cnc3c(=S)nc[nH]c32)O1 (stereo not drawn) | -2 | 56% | 51% | -3 | -2% | -20% | .
COc1cc(/C=C2\NC(=S)NC2=O)ccc1OCc1cccc(C(=O)O)c1 | -4 | ? | ? | -2 | ? | 22µM* | 38* | Pol kappa inh-2=21*

Assay outcomes from PubChem.
